PubChem BioAssay AID731 (The Scripps Research Institute Molecular Screening Center, 2007)
About 520 (0.26%) of roughly 200,000 compounds were called active. This is one part of a sample in which actives are shown more often than they occur. No stated cut-off is given here; in the data, active means activation above about 23%; inactive means the rest.

target: Peroxisome proliferator-activated receptor gamma (Homo sapiens) (UniProt P37231); assay: enhancers of SRC-3 binding to PPARgamma – biochemical, primary screen (AID 731); conditions: biochemical PPARgamma/SRC-3 coactivator recruitment assay; at 8 µM; hits give high values;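 further: 0% = DMSO and 100% = reference agonist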
Sequence (P37231 whole entry, looked up): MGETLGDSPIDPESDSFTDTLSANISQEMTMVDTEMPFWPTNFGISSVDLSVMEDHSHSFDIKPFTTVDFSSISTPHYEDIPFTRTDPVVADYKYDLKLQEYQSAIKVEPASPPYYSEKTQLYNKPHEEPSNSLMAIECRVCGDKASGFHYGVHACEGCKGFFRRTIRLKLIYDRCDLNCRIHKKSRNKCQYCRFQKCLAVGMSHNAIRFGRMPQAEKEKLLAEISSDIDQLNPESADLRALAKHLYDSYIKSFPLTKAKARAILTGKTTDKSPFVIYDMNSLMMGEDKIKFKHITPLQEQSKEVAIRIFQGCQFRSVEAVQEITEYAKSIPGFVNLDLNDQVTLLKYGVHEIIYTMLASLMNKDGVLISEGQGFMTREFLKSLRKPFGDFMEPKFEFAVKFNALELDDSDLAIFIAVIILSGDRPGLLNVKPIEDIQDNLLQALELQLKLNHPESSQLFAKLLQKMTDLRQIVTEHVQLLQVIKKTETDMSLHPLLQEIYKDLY

| Structure (SMILES) | activation |
| --- | --- |
| COc1ccc(/C=N/Nc2ncnc3sc4c(c23)CCCC4)cc1O | -0.73% (inactive) |
| Cc1ccc(C2C3=C(Nc4[nH]n(-c5ccccc5)c(=O)c42)c2ccccc2C3=O)cc1 (centres undefined) | 1.23% (inactive) |
| CCCCn1nc(C(=O)Nc2ccc(S(=O)(=O)Nc3ncccn3)cc2)c2ccccc2c1=O | 2.84% (inactive) |
| COc1cc(NC(=O)c2cc([N+](=O)[O-])ccc2Br)ccc1NC(=O)c1ccco1 | -4.35% (inactive) |
| Cc1ccc2cc(C#N)c(NCCNC(=S)NCCCN3CCOCC3)nc2c1 | 1.37% (inactive) |
| CC(=O)Cc1nsc(NC(=O)c2ccc(Cl)cc2Cl)n1 | -0.15% (inactive) |
| O=C(CSc1nc2cccnc2n1Cc1ccccc1)N1CCc2ccccc21 | -2.44% (inactive) |
| COc1ccccc1C1/C(=C(/O)c2ccc(C)cc2)C(=O)C(=O)N1Cc1ccco1 (centres undefined) | -1.85% (inactive) |
| O=C1C2C3C=CC(C4CC34)C2C(=O)N1c1nccs1 (centres undefined) | -3% (inactive) |
| O=C(CSc1nc2c(cnn2-c2ccc(F)cc2)c(=O)[nH]1)N1CCCCCC1 | -0.08% (inactive) |
| COc1ccc(-n2nc3c(c2NC(=O)c2ccc(N4C(=O)CCC4=O)cc2)CSC3)cc1 | 2.03% (inactive) |
| COc1ccc(-c2nnc3ccc(SCc4ccccc4)nn23)cc1 | 3.96% (inactive) |
| CCO/N=C(/C)c1c(O)cc(-c2ccccc2)n(-c2ccccc2)c1=O | 0.18% (inactive) |
| COc1ccccc1N1CCN(/N=C\C(Br)=C\c2ccccc2)CC1 | 0.45% (inactive) |
| O=C(NCc1nnc(SCC(=O)N2CCC(Cc3ccccc3)CC2)o1)c1ccco1 | -1.46% (inactive) |
| CCN(CC)c1ccc2cc(C(=O)O)c(=O)oc2c1 | 1.62% (inactive) |
| CCN(CC)CCCNC(=O)c1cc(-c2cccc(Cl)c2)on1 | -5.33% (inactive) |
| CC(=O)NS(=O)(=O)c1ccc(NC(=O)C2C3C=CC(C3)C2C(=O)O)cc1 (centres undefined) | 0.92% (inactive) |
| CCOC(=O)CNC(=O)CSc1ccc2nnc(-c3cccnc3)n2n1 | -2.1% (inactive) |
| N#Cc1ccccc1Sc1ccccc1C(=O)OCC(=O)NC1CCCCC1 | -1.17% (inactive) |
| Cc1ccc(-c2nc(C)sc2CC(=O)O)cc1 | 1.18% (inactive) |
| CC(=O)c1ccc(-n2nnnc2SCC(=O)N2CCN(C(=O)c3ccco3)CC2)cc1 | 0.9% (inactive) |
| Cn1cc(-c2ccccc2)cc(C#N)c1=O | 1.51% (inactive) |
| Cc1cccc(OCCNC(=O)CSc2ccc(C(F)(F)F)cc2[N+](=O)[O-])c1 | -3.57% (inactive) |

| Structure (SMILES) | activation |
| --- | --- |
| COc1cc(C(=S)N2CCOCC2)cc(OC)c1OC(=O)c1cc([N+](=O)[O-])cc([N+](=O)[O-])c1 | 1.22% (inactive) |
| CCOC(=O)C1CCN(C(=O)c2ccccc2N(C)S(=O)(=O)c2ccccc2)CC1 | 0.82% (inactive) |
| CCc1nnc(NS(=O)(=O)c2ccc(NC(=S)NC(=O)c3cccs3)cc2)s1 | 2.44% (inactive) |
| C/C(=N/NC(=O)C1COc2ccccc2O1)c1ccco1 (centres undefined) | -2.9% (inactive) |
| CC(C)NC(=O)CSc1ccccc1C(=O)NCc1ccc2c(c1)OCO2 | -3.43% (inactive) |
| Cc1cc(C)nc(NC(=O)c2cccc([N+](=O)[O-])c2)c1 | 2.34% (inactive) |
| CCN(CC)CCCNC(=O)CCc1ccccc1 | 4% (inactive) |
| COC(C(=O)Nc1ccc(C(C)=O)cc1)c1ccccc1 (centres undefined) | -2.12% (inactive) |
| Cc1cccc(OCc2nnc(SCC(=O)N3CCN(C(=O)c4ccco4)CC3)n2C)c1C | 9.2% (inactive) |
| C/C(=C\c1ccccc1)C1NC(=O)c2c(sc3c2CCCC3)N1 (centres undefined) | 6.88% (inactive) |
| Cc1ccc(C2=NN(C(=O)COc3ncnc4ccccc34)C(c3ccco3)C2)cc1 (centres undefined) | 6.22% (inactive) |
| COc1ccc(N(C)S(=O)(=O)c2cccc3nsnc23)cc1 | -0.54% (inactive) |
| Cc1cc[n+](-c2[nH]c(=O)sc2/C=N/NC(=O)c2ccccc2[O-])cc1C | 1.17% (inactive) |
| CCOC(=O)C1CCN(C(=O)Cn2cc(C#N)c3ccccc32)CC1 | 13.8% (inactive) |
| CC(=O)c1sc2nc(SCC(=O)N3CCCCC3)[nH]c(=O)c2c1C | 32.9% (active) |
| CCOc1ccc(NC(=O)CSc2ncnc3c2sc2ccccc23)cc1 | 23.1% (active) |
| CC1c2nc3ccccc3n2C(CC(=O)NCCCN2CCOCC2)C(=O)N1Cc1ccccc1 (centres undefined) | -3.13% (inactive) |
| Fc1ccc(COc2cccc(-c3n[nH]c(=S)o3)c2)cc1 | 29.3% (active) |
| Cc1cc(=O)oc(C)c1C(=O)NCCN(C)Cc1ccccc1 | 1.75% (inactive) |
| O=C(OCc1cc(Cl)ccc1OC(F)F)c1cccnc1 | 0.24% (inactive) |
| CCn1c(=O)cc(SCC(=O)NCCC2=CCCCC2)c2ccccc21 | 10.5% (inactive) |
| O=C(COC(=O)/C(=C/c1cccs1)c1cccs1)NCc1ccccc1Cl | 3.76% (inactive) |
| CCCOc1ccc(N/C=C/C(=O)C(C)(C)C)cc1 | 0.22% (inactive) |
| C/C(=N\NS(=O)(=O)c1ccc(Cl)cc1)c1ccc(NC(=O)c2ccco2)cc1 | 7.63% (inactive) |

| Structure (SMILES) | activation |
| --- | --- |
| CCOC(=O)c1ccc(COC(=O)CCc2nc(-c3ccccc3)c(-c3ccccc3)o2)cc1 | -0.63% (inactive) |
| COc1cc(C(=S)N2CCOCC2)ccc1O | 6.53% (inactive) |
| Cn1c(-c2sccc2OCc2cccc(C(F)(F)F)c2)n[nH]c1=S | 4.56% (inactive) |
| CCN(CC)c1ccc2oc(=O)c(C)nc2c1 | 30.3% (active) |
| O=[N+]([O-])c1ccc(Sc2n[nH]c(-c3ccco3)n2)nc1 | 2.58% (inactive) |
| Cc1ccn(CC(=O)N2N=C(C(F)F)CC2(O)C(F)F)n1 (centres undefined) | 3.61% (inactive) |
| O=C(NCc1cccs1)C1CCN(S(=O)(=O)c2ccc(Cl)cc2)CC1 | 0.55% (inactive) |
| CN(C)c1nnnn1-c1ccc(Cl)cc1 | -1.68% (inactive) |
| CCN(/N=C/c1ccc(N(C)C)cc1)c1nc2ccccc2[nH]1 | 16.6% (inactive) |
| CC(=O)N/N=C(\C)c1ccc(Br)cc1Br | -1.47% (inactive) |
| C=CCNC(=O)CSc1nc2sc(C)c(C)c2c(=O)[nH]1 | -3.68% (inactive) |
| COc1ccc(N2C(=O)CC(SC(C)C)C2=O)cc1 (centres undefined) | -1.07% (inactive) |
| CCN(CC(=O)NCc1cccs1)C(=O)c1ccccc1F | 1.34% (inactive) |
| CSCc1ccc(C(=O)Nc2cc(C)cc(C)c2)cc1 | -4.38% (inactive) |
| Cc1ccc(-c2cc(C(=O)N/N=C/C=C/c3ccccc3)n[nH]2)o1 | -0.56% (inactive) |
| Cc1nc(SCC(=O)N2CC(=O)Nc3ccccc32)c2c(C)c(C)sc2n1 | 7.47% (inactive) |
| Cc1nc2ccccn2c1C(=O)NN=C1CCN(C)CC1 | -4.87% (inactive) |
| CCOc1ccc(NC(=O)CSc2nc3ccccc3c(=O)n2Cc2cccs2)cc1 | -1% (inactive) |
| CCN(CC)c1ccc2c(Nc3ccccc3)c(C=O)c(=O)oc2c1 | -1.59% (inactive) |
| COc1cc(OC)c(-n2cc(-c3ccc(Cl)cc3)[nH]c2=O)cc1Cl | 2.05% (inactive) |
| CCc1ccc(C(=O)OCC(=O)Nc2cccc(S(=O)(=O)NC3=NCCCCC3)c2)cc1 | -1.75% (inactive) |
| COc1cccc(-n2c(=S)sc3c(=O)n(-c4ccccc4OC)c(SCC4OCCO4)nc32)c1 | -1.02% (inactive) |
| O=S(=O)(c1ccc(F)cc1)N1CCN(C(=S)NC2CCCC2)CC1 | 1.45% (inactive) |
| N#Cc1c(-c2ccc(F)cc2)cc(C2CC2)nc1SCC(=O)c1cccs1 | -1.78% (inactive) |

| Structure (SMILES) | activation |
| --- | --- |
| CN1CCN(C(=O)/C(=C\c2cccs2)NC(=O)c2cccs2)CC1 | -1.89% (inactive) |
| CNc1ccc(NC(C)=O)cc1[N+](=O)[O-] | -3.86% (inactive) |
| Cc1cc(C)cc(N(CC(=O)NCCSCc2ccco2)S(C)(=O)=O)c1 | 5.41% (inactive) |
| COCCn1c(Cc2cccn2C)nnc1SCC(=O)Nc1nccs1 | 4.15% (inactive) |
| NNC(=O)C1CC(O)CN1S(=O)(=O)c1ccc(Cl)cc1 (centres undefined) | 8.66% (inactive) |
| O=C(NCc1cccs1)c1ccc(Br)o1 | 1.17% (inactive) |
| CCOc1ccc(CCNC(=O)CSc2cc(=O)n(C)c3ccc(Cl)cc23)cc1OCC | 10.2% (inactive) |
| CCOC(=O)N1CCC(NC(=O)COc2cc(=O)n(C)c3ccccc23)CC1 | -2.51% (inactive) |
| O=C(NC(=S)Nc1cccc(-c2ccc(CO)o2)c1)c1cccs1 | 9.26% (inactive) |
| COc1ccc(OCC(=O)Nc2ccc(N3CCC(C)CC3)cc2)cc1 | 1.65% (inactive) |
| CCc1nnc(NS(=O)(=O)c2ccc(NS(=O)(=O)c3ccccc3)cc2)s1 | -4.6% (inactive) |
| Cc1ccc(CN(C)CC(=O)Nc2cccc([N+](=O)[O-])c2)o1 | -1.37% (inactive) |
| COc1ccc(/C(O)=C2/C(=O)C(=O)N(c3nc(C)c(C)s3)C2c2ccco2)cc1 (centres undefined) | 32.8% (active) |
| O=C(CN1CCN(c2ncccn2)CC1)Nc1ccccc1C(F)(F)F | -0.44% (inactive) |
| CC(C)/C=N/NC(=O)c1cc(Br)ccc1O | 4.98% (inactive) |
| O=C(Nc1ccc2c(c1)CCC2)c1ccc(Br)s1 | 0.47% (inactive) |
| NS(=O)(=O)c1ccc(CCNC(=O)c2ccc([N+](=O)[O-])cc2[N+](=O)[O-])cc1 | 6.7% (inactive) |
| CCn1nc(C)c(CN2CCN(Cc3ccc(OC)c(C)c3C)C(CCO)C2)c1C (centres undefined) | -0.59% (inactive) |
| CN(Cc1cccc2ncccc12)C(=O)CC1C(=O)NCCN1Cc1ccc(F)cc1 (centres undefined) | -0.7% (inactive) |
| O=C(/C=C/Nc1ccccc1OC(F)(F)F)C(F)(F)F | 1.89% (inactive) |
| COc1ccc(C2CC(c3ccccc3)=NN2C(=O)COC(=O)COc2ccccc2)cc1 (centres undefined) | -0.96% (inactive) |
| CC(C(=O)O)n1cnc2sc3c(c2c1=O)CCCC3 (centres undefined) | 4.24% (inactive) |
